Rows were chosen to be rich in hits. Some 2.8% of all compounds tested hit in one or more screens of this group.
Shn3 inh set2 – Schnurri-3 reporter inhibition in Clone20 osteoblasts | hit rate 0.52% among 360,000 | inhibition, % at 12.5 µM | AID 588674 | Clone20 osteoblast Shn3 3'UTR firefly luciferase, 24 h;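 active = mean inhibition of at least 75% with every replicate also reaching 75%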
Peg3 prom inh-1 – reduces Peg3 promoter-driven luciferase expression in HeLa | HeLa PEG-Prom luciferase reporter, luminescence, overnight | inhibition, % at 20 µM | hit rate 1.7% among 360,000 | AID 588405;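 active = inhibition of at least 50% at 20 µM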
HIF-2a block – blocks HIF-2a reporter activity. 786-0 RCC cells HIF-2a reporter, luciferase luminescence, overnight. inhibition, % at 18.8 µM. hit rate 0.72% among 360,000;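 active = inhibition of the luminescence signal of 40% or more relative to plate controls, in a single-dose primary screen at 18.75 µM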
KKLEB cytotox – CF airway cell cytotoxicity counter-screen | KKLEB CF airway cells viability, ATPlite luminescence, overnight; active compounds read low; cells stimulated with P. aeruginosa culture filtrate | activity change (cytotoxicity), % at 5 µM | hit rate 0.36% among 360,000 | AID 602141;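 active = corrected activity change at or below -50% at 5 µM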
CF NFkB block – blocks PAF-induced NF-kB reporter in cystic fibrosis cells; hit rate 0.86% among 360,000; inhibition, % at 5 µM; KKLEB NF-kB-GFP reporter, GFP fluorescence overnight;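 active = at least 50% inhibition at 5 µM, scaled per plate between neutral and stimulator controls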;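 note: PAF is a Pseudomonas aeruginosa culture filtrate used as stimulus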
TRPM1 prom inh – inhibitors of MITF-driven TRPM1 promoter in melanoma cells. SK-MEL-5 TRPM1 promoter luciferase, 24 h. inhibition, % at 12.5 µM. hit rate 0.83% among 330,000;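 active = mean inhibition across replicates of 60% or more, whatever share of single replicates reaches that level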
Peg3 prom inh-2 – Peg3 promoter inhibition confirmation | shares compounds with Peg3 prom inh-1 | HeLa PEG-Prom luciferase reporter, luminescence, overnight | inhibition, % at 20 µM | hit rate 84% among 1,300 | AID 602417;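 active = at 20 µM dose, 40% or more inhibition averaged across four replicates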
CF NFkB inh conf – CF NF-kB inhibition confirmation, single concentration; hit rate 64% among 1,300; inhibition, % at 5 µM; AID 602472; KKLEB CF airway cells, PAF-induced NF-kB-GFP fluorescence, overnight; shares compounds with CF NFkB block; in the data active = inhibition above about 40%;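 note: stimulus PAF is a Pseudomonas aeruginosa filtrate and not platelet activating factor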
Mdm2-MdmX confirm – confirmation of inhibitors of human Mdm2/MdmX interaction, set 2; shares compounds with HIF-2a block; SaOS-2 split-luciferase Mdm2/MdmX complementation, luminescence; inhibition, % at 8 µM; hit rate 99% among 740;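 active = mean inhibition of the luminescence signal across two replicates at or above 26 percent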
Target sequence (O15151 whole entry, looked up): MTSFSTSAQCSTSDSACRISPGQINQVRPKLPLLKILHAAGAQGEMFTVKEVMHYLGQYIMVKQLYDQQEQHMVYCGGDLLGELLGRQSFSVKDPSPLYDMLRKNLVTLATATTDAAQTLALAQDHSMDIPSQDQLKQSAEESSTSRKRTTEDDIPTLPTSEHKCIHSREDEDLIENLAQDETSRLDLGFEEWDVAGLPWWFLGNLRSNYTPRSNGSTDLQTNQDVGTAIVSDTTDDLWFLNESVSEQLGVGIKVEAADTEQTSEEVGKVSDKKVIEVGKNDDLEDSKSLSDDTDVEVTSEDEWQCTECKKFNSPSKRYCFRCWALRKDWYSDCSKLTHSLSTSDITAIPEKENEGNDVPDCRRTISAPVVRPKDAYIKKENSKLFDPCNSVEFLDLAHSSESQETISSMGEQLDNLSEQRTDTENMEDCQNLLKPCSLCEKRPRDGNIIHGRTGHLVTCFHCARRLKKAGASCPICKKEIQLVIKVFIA
Target sequence (Q00987 whole entry, looked up): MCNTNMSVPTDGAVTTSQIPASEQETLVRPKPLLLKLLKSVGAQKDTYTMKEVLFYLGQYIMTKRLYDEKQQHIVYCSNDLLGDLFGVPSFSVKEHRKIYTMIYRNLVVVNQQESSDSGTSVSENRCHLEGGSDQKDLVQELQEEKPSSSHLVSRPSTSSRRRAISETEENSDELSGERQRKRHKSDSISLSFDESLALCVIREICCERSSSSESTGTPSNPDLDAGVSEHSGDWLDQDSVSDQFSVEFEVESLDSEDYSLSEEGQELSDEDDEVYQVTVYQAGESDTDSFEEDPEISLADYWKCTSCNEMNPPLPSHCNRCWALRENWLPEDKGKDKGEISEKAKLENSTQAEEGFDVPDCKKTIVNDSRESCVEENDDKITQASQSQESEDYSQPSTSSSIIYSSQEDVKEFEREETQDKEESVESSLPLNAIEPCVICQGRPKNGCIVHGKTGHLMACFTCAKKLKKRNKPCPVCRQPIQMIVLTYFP
HIF-2a inh conf – confirmation of HIF-2a inhibitors. hit rate 56% among 1,800. shares compounds with HIF-2a block. 786-0 RCC cells, HIF-2a luciferase reporter luminescence, overnight. inhibition, % at 18.8 µM. AID 651580;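 active = mean inhibition across four replicates of at least 40 percent at the single tested concentration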
HIF-1a cs – HIF-1a inhibition counter-screen for HIF-2a hits. shares compounds with HIF-2a block. MiaPaCa-2 HIF-1a luciferase reporter, desferoxamine, overnight. inhibition, % at 18.8 µM. hit rate 72% among 1,800. AID 651589;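 active = mean inhibition of the reporter signal across four replicates at the single tested dose of 50% or more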
Of the large screens only hits and unclear results are named; the others gave an inactive call (follow-up assays come after a bar, where shown).

O=C(O)C(Cc1ccccc1)N1C(=O)c2c(Cl)c(Cl)c(Cl)c(Cl)c2C1=O (stereo not given)	none
COc1ccc(S(=O)(=O)Nc2ccc(Cc3ccncc3)cc2)cc1C	none
C=CCn1c(C)cc(C(=O)COc2ccc(C)nc2[N+](=O)[O-])c1C	Peg3 prom inh-1 61, HIF-2a block 68 | Peg3 prom inh-2 69 | HIF-2a inh conf 68 | HIF-1a cs 89
O=C(CCl)Nc1ccc(S(=O)(=O)NC2=NCCCCC2)cc1	none
Cc1c(/C(O)=C2/C(=O)C(=O)N(Cc3cccnc3)C2c2ccccn2)cnn1-c1ccccc1 (stereo not given)	Peg3 prom inh-1 66, HIF-2a block 67 | Peg3 prom inh-2 59 | HIF-2a inh conf 52 | HIF-1a cs 56
COc1cc(N)c(Br)cc1C(=O)O	none
O=C(c1ccc(Cl)cc1)N1CCCCC(Sc2nnc(-c3ccc4c(c3)OCO4)o2)C1=O (stereo not given)	Peg3 prom inh-1 54, HIF-2a block 64, TRPM1 prom inh 80 | Peg3 prom inh-2 58 | HIF-2a inh conf 83 | HIF-1a cs 68
C=CCC[C@H](Cc1ccc(F)cc1)C(=O)OC[C@H](Cc1c[nH]c2ccccc12)NC(=O)[C@H](CC=C)CC(=O)N(CCO)Cc1ccccc1	none
CCN(CC)C(=S)Oc1ccc(Cl)cc1Cl	none
COC1=Nc2ccccc2N2CCN=C12	none (no result: TRPM1 prom inh)
CC(CNC(=O)CCC(=O)N1CCOc2ccc(Cl)cc21)c1ccccc1 (stereo not given)	none (no result: TRPM1 prom inh)
CCCCCCCCCCCCCCCC(O)C[N+](C)(C)CCO (stereo not given)	Peg3 prom inh-1 104, HIF-2a block 62, KKLEB cytotox -62, CF NFkB block 54 | Peg3 prom inh-2 87 | HIF-2a inh conf 52 | HIF-1a cs 92
Cc1nn2cc(-c3ccccc3)nc2s1	none
CC(C)(C)OC(=O)[C@H](CCCCN)NC(=O)c1nc[nH]c1C(=O)N[C@@H](CCCCN)C(=O)OC(C)(C)C	none
CCn1nc(C)cc1-c1nnc(Sc2ncc([N+](=O)[O-])s2)n1C	Shn3 inh set2 95, Peg3 prom inh-1 110, HIF-2a block 96, KKLEB cytotox -82, CF NFkB block 95, TRPM1 prom inh 94 | Peg3 prom inh-2 100 | Mdm2-MdmX confirm 103
CCCNC(=O)c1ccc(Cn2cc(-c3ccc(OC)cc3)nc2C(C)N)cc1 (stereo not given)	none
COc1ccc(C2c3ccc4ccccc4c3Oc3ncn(Cc4ccco4)c(=N)c32)cc1OC (stereo not given)	none
CN(C)c1ccc(Nc2nc(N)c3ccccc3n2)cc1	Peg3 prom inh-1 63, HIF-2a block 47, KKLEB cytotox -62 | Peg3 prom inh-2 65 | HIF-2a inh conf 79 | HIF-1a cs inactive
Cc1c(C#N)c(N)nc2c3c(sc12)NC(=O)CC3c1ccc(Cl)cc1 (stereo not given)	Peg3 prom inh-1 68, HIF-2a block 40 | Peg3 prom inh-2 48 | HIF-2a inh conf inactive | HIF-1a cs inactive
COC(=O)c1ccc2nc(Nc3nc4ccc(F)cc4s3)sc2c1	Peg3 prom inh-1 79, HIF-2a block 89, TRPM1 prom inh 84 | Peg3 prom inh-2 90 | HIF-2a inh conf 98 | HIF-1a cs 88
c1ccc(CN2CCC(Nc3nc(-c4cccnc4)nc4ccccc34)CC2)cc1	Peg3 prom inh-1 100, HIF-2a block 42 | Peg3 prom inh-2 70 | HIF-2a inh conf inactive | HIF-1a cs 79
CCOC(=O)c1c(C)[nH]c(C(=O)OCC(=O)N(C)CC(=O)Nc2ccccc2Cl)c1C	none
COC(=O)c1cc(=O)n(Cc2ccco2)c(=Nc2ccc(F)cc2)s1	Peg3 prom inh-1 82, HIF-2a block 49 (no result: TRPM1 prom inh) | Peg3 prom inh-2 84 | HIF-2a inh conf 60 | HIF-1a cs 97
Cc1ccc(C(=O)n2c(N)nc3ccccc32)cc1	Peg3 prom inh-1 80, HIF-2a block 42, TRPM1 prom inh 67 | Peg3 prom inh-2 inactive | HIF-2a inh conf 69 | HIF-1a cs 87
CCOC(=O)c1c(C)[nH]c(C(=O)CSc2nnc(-c3ccncc3)n2CC)c1C	none
CC(OC(=O)c1ccc2ccccc2c1)C(=O)N(C)Cc1ccccc1 (stereo not given)	none
O=C(O)CSCC(=O)Nc1ccc(C2CCCCC2)cc1	Peg3 prom inh-1 71, HIF-2a block 81, TRPM1 prom inh 74 | Peg3 prom inh-2 77 | HIF-2a inh conf 95 | HIF-1a cs 94
CCCNC(=O)COC(=O)c1ccccc1C(=O)c1ccc(Cl)c([N+](=O)[O-])c1	Peg3 prom inh-1 106, HIF-2a block 83, CF NFkB block 101, TRPM1 prom inh 87 | Peg3 prom inh-2 99 | CF NFkB inh conf 109 | Mdm2-MdmX confirm 103 | HIF-2a inh conf 42 | HIF-1a cs 104
CN(Cc1c(C(=O)N/N=C/c2cc(F)ccc2F)nnn1-c1nonc1N)C1CCCCC1	none
c1ccc(CCOn2ccnc2)cc1	none
COc1cccc(/C=N/Nc2ncccc2[N+](=O)[O-])c1OC	Peg3 prom inh-1 72, HIF-2a block 51 (no result: Shn3 inh set2) | Peg3 prom inh-2 62 | HIF-2a inh conf 74 | HIF-1a cs inactive
CC(=O)NC(c1ccc(F)cc1)c1cccnc1 (stereo not given)	none
CCC/C(C)=N/NC(=O)c1ccccc1O	none
CCOC(=O)C1CCN(c2cc(C)nc3cc(-c4cccc(F)c4)nn23)CC1	none
CCCCN(C)Cc1c(O)ccc2c(=O)c(-c3ccccc3OC)coc12	none
CS(=O)(=O)Nc1cccc(NC(=O)C2Cc3c(-c4cccc(F)c4)ccnc3O2)c1 (stereo not given)	Peg3 prom inh-1 66, HIF-2a block 51 (no result: TRPM1 prom inh) | Peg3 prom inh-2 64 | HIF-2a inh conf inactive | HIF-1a cs 89
O=Nc1c(O)ccc2cc(S(=O)(=O)O)ccc12	Peg3 prom inh-1 62, HIF-2a block 76 | Peg3 prom inh-2 68 | HIF-2a inh conf 82 | HIF-1a cs inactive

High-throughput results as filed in PubChem.
